{"source": "PubChem BioAssay AID1851", "about": "(National Center for Advancing Translational Sciences (NCATS), 2009)", "note": "The campaign covered roughly 16,000 compounds. About 2,600 (16%) were called active. Not shown: some 20% with an inconclusive outcome. The list is a sample of the results. Values without a mark were called inactive. Calls come from the whole dose curve; as a rule, active = well fitted curve in the direction sought with a large enough effect; inconclusive = small, poorly fitted or top-dose-only effect, or effect the other way; inactive = no such curve, though single readings can be large or run the other way. % is set by controls: 0 for no effect and ±100 for the full control effect."}
{"molecular_target": "Cytochrome P450 2D6 (Homo sapiens) (UniProt P10635)", "sequence (P10635 whole entry, looked up)": "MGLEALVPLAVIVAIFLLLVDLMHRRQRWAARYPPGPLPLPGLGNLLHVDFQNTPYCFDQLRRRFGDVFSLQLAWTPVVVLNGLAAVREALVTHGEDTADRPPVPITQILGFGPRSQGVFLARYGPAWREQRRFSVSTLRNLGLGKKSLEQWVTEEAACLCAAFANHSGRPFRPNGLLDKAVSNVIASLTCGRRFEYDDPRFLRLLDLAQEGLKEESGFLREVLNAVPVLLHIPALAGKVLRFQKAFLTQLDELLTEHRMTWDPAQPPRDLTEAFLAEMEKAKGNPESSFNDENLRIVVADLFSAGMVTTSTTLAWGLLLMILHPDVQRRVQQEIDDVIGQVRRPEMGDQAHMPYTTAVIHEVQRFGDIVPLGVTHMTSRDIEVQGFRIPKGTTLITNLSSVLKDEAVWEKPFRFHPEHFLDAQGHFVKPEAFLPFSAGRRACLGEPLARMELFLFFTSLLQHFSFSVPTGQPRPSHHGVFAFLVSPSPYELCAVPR", "test": "Cytochrome panel assay with activity outcomes", "details": "recombinant CYP, pro-luciferin dealkylation, luminescence, p450-cyp2d6; series mostly up to 57.1 µM; activity, negative = inhibition: at the top concentration"}
{"smiles": "Cc1ccc(C(=O)NC(=S)Nc2ccc3c(c2)OCCO3)c(C)c1", "activity, negative = inhibition": "17%"}
{"smiles": "CC1=NC(C)(C)Cc2ccccc21", "AC50": "14.1 µM (active)"}
{"smiles": "O=C(c1cccc(F)c1)N1CCC2(CC1)CCN(c1cccc(-c3ccccc3)c1)CC2", "activity, negative = inhibition": "-7.3%"}
{"smiles": "O=C(c1ccncc1)N1CCC2(CC1)CN(c1ccc(-c3ccccc3)cc1)C2", "activity, negative = inhibition": "-12.2%"}
{"smiles": "Clc1ccc(SCc2cc(-c3ccccc3)no2)cc1", "activity, negative = inhibition": "-0.406%"}
{"smiles": "COc1ccc([C@@H]2CC(=O)c3c(O)cc(O[C@H]4O[C@@H](CO[C@H]5O[C@@H](C)[C@@H](O)[C@@H](O)[C@@H]5O)[C@@H](O)[C@@H](O)[C@@H]4O)cc3O2)cc1O", "activity, negative = inhibition": "9.79% [at 25.6 µM]"}
{"smiles": "COc1ccc(S(=O)(=O)N2CCCCCC2)cc1N(C)S(=O)(=O)c1ccc(Cl)cc1", "activity, negative = inhibition": "-14.7%"}
{"smiles": "O=C(c1ccncc1)N1CCC[C@@]2(CCN(c3ccccc3)C2)C1", "activity, negative = inhibition": "3.11%"}
{"smiles": "COc1cccc2[nH]c3c(N4CC(C)CC(C)C4)ncnc3c12", "note": "(stereo unspecified)", "AC50": "2 µM (active)"}
{"smiles": "O=c1c(-c2cccs2)nc2cnc(Oc3ccccc3)nc2n1Cc1cccs1", "activity, negative = inhibition": "1.93%"}
{"smiles": "COc1ccc2[nH]cc(CCNc3ccnc(-c4cccc(NS(C)(=O)=O)c4)n3)c2c1", "AC50": "20 µM (active)"}
{"smiles": "COc1cc2c(cc1NC(=O)c1cc(-c3cccnc3)nc3ccc(C)cc13)oc1ccccc12", "activity, negative = inhibition": "-6.75%"}
{"smiles": "COc1ccccc1CC(=O)Nc1cc2oc3ccccc3c2cc1OC", "activity, negative = inhibition": "-1.92%"}
{"smiles": "CON1C(=O)C(=O)N(OC)C2CCCCC21", "note": "(stereo unspecified)", "activity, negative = inhibition": "-4.56%"}
{"smiles": "O=C(Nc1ccccc1)c1cc(-c2ccccc2Cl)no1", "activity, negative = inhibition": "-4.64%"}
{"smiles": "COCCn1c(=O)c(-c2ccc(OC)cc2)nc2cnc(Nc3cccc(OC)c3)nc21", "activity, negative = inhibition": "-1.21%"}
{"smiles": "O=C(c1ccncc1)N1CCC[C@@]2(CCN(c3ncccn3)C2)C1", "activity, negative = inhibition": "-15%"}
{"smiles": "CCCOc1ccc(C(=O)NC(=S)Nc2nc3ccc(C)cc3s2)cc1", "activity, negative = inhibition": "-1.11%"}
{"smiles": "Cc1onc(-c2ccccc2Cl)c1C(=O)NCC(=O)O", "activity, negative = inhibition": "1.38%"}
{"smiles": "CCOc1cc(NC(=O)C2CCCCC2)c(OCC)cc1NC(=O)c1ccco1", "activity, negative = inhibition": "-7.01%"}
{"smiles": "c1coc(CN2CCN(C(c3cccs3)c3nnnn3C3CCCC3)CC2)c1", "note": "(stereo unspecified)", "AC50": "1.26 µM (active)"}
{"smiles": "CC(C)NC(=O)N1CC2(CCN(C(=O)c3ccncc3)CC2)C1", "activity, negative = inhibition": "-0.648%"}
{"smiles": "Cc1cccc(CSc2cccc3cccnc23)c1", "activity, negative = inhibition": "-23.8%"}
{"smiles": "CC(C)NC(=O)N1CCCC2(CCN(C(=O)c3ccncc3)CC2)C1", "activity, negative = inhibition": "3.22%"}
{"smiles": "CN(C)c1ccc(/C=C2/C(=O)N(c3ccc([N+](=O)[O-])cc3)N=C2N2CCOCC2)cc1", "activity, negative = inhibition": "-29.5%"}
{"smiles": "C=CCSC1=Nc2sccc2C2=NC(=O)CN12", "activity, negative = inhibition": "11.2%"}
{"smiles": "NOCC(=O)O", "activity, negative = inhibition": "1.43%"}
{"smiles": "Cc1cc(C)nc(NC(=O)CCCC(=O)O)c1", "activity, negative = inhibition": "10.1%"}
{"smiles": "COc1cccc(Cn2c(=O)c(-c3cc(F)cc(F)c3)nc3cnc(N(C)C)nc32)c1", "activity, negative = inhibition": "-5.29%"}
{"smiles": "O=S(=O)(c1ccccc1)N1CCN(c2cc(-c3ccccc3)nc3ncnn23)CC1", "activity, negative = inhibition": "-10.2%"}
{"smiles": "Cc1nc2c([nH]1)c(=O)n(C)c(=O)n2Cc1ccco1", "activity, negative = inhibition": "-5.02%"}
{"smiles": "COc1ccc(NC(=O)c2cc(-c3ccccc3Cl)no2)cc1", "activity, negative = inhibition": "-0.131%"}
{"smiles": "NC(=O)CNC(=O)[C@@H]1CC2(CC(c3ccc(Cl)cc3)=NO2)CN1C(=O)c1ccccc1", "note": "(stereo partly specified)", "activity, negative = inhibition": "-26.6%"}
{"smiles": "Cc1ccccc1-c1nc(CS(=O)CC(=O)NCCN2CCN(Cc3ccccc3)CC2)c(C)o1", "note": "(stereo unspecified)", "AC50": "14.1 µM (active)"}
{"smiles": "O=C(c1ccncc1)N1CCC2(CC1)CCN(c1ccccc1)CC2", "activity, negative = inhibition": "-13.6%"}
{"smiles": "CCN(Cc1cc(Cl)cc(C)c1O)Cc1c(O)ccc2ccccc12", "AC50": "1.26 µM (active)"}
{"smiles": "COc1cc(CNCc2cccs2)ccc1OCC(N)=O", "AC50": "2 µM (active)"}
{"smiles": "CCN(CC)c1ccc(N2C(=O)/C(=C\\c3cccnc3)SC2=S)cc1", "activity, negative = inhibition": "3.38%"}
{"smiles": "Cc1ccc(N(CC(N)=O)C2SC(=O)N(Cc3cccc(C(=O)O)c3)C2=O)cc1", "note": "(stereo unspecified)", "activity, negative = inhibition": "-6.54%"}
{"smiles": "Cc1ccc(S(=O)(=O)c2nc(S(=O)(=O)c3ccc(C)cc3)c(NCc3ccco3)s2)cc1", "activity, negative = inhibition": "-10.8%"}
{"smiles": "COc1cc(Cl)c(C)cc1NC(=O)CNC(=O)Cn1cnc2ccccc2c1=O", "activity, negative = inhibition": "-4.76%"}
{"smiles": "O=C(c1cccc(F)c1)N1CCC2(CC1)CCN(c1ccccc1)CC2", "activity, negative = inhibition": "-3.45%"}
{"smiles": "CCOC(=O)CN(c1ccccn1)S(=O)(=O)c1ccccc1", "activity, negative = inhibition": "-2.7%"}
{"smiles": "CN(CCc1ccccn1)Cc1ccc(Cl)cc1Cl", "AC50": "0.355 µM (active)"}
{"smiles": "O=C(Cn1ccc(=O)[nH]c1=O)Nc1ccc(C(=O)O)c(O)c1", "activity, negative = inhibition": "-2.13% [at 11.4 µM]"}
{"smiles": "O=C(O)c1ccc(CSc2nc3ccccc3o2)cc1", "activity, negative = inhibition": "7.39%"}
{"smiles": "CC(=O)Nc1ccc(NC(=O)CSc2nnc(-c3ccccc3)n2Cc2ccc3c(c2)OCO3)cc1", "AC50": "12.6 µM (active)"}
{"smiles": "Cn1c(CNS(=O)(=O)c2ccc(Cl)cc2)n[nH]c1=S", "activity, negative = inhibition": "1.81%"}
{"smiles": "c1ccc(CSc2nnc(-c3sccc3-n3cccc3)o2)cc1", "AC50": "14.1 µM (active)"}
{"smiles": "COc1ccc2[nH]c(C(=O)c3ccccc3)cc2c1", "activity, negative = inhibition": "-0.111%"}
{"smiles": "FC(F)(F)c1ccccc1-c1nccc(NCc2cccs2)n1", "AC50": "25.1 µM (active)"}
